Several values for one entry are separate records, joined by “and”; a condition that tells them apart may be missing. Equal entries are not always repeated. Records with an inconclusive call do not appear. The source holds several records for some structures; these can differ, active in one and inactive in another. Activity calls are given as the source filed them. Unless noted, calls come from the whole dose curve; as a rule, active = well fitted curve in the direction sought with a large enough effect in the repeat runs; inconclusive = weak or mixed curves; inactive = no such curve, though single readings can be large; an effect the other way counts as inactive or inconclusive.

Assay [1] addresses Progesterone receptor (Homo sapiens) (UniProt P06401). Kind of assay: qHTS assay to identify small molecule agonists of the progesterone receptor (PR) signaling pathway (AID 1346784; calls by dose curve; note: nearly all actives have a fitted effect of over 30% in size; note: potency is the fitted concentration of half-maximal effect). In a few lines: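 PR-UAS-bla HEK 293T cells (beta-lactamase reporter under UAS) in 2% charcoal-stripped FBS, dosed with 23 nL compound after 6 hr, incubated 16hr at 37C. LiveBLAzer B/G FRET substrate added, fluorescence read after 2 hours.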

Assay [2] shares this target. Nature of the assay: qHTS assay to identify small molecule antagonists of the progesterone receptor (PR) signaling pathway (AID 1346795; active = well fitted inhibition curve with a large enough effect in the signal ratio in the repeat runs, not every such curve was filed as active; the % refers to the signal ratio; note: potency is the fitted concentration of half-maximal effect). In a few lines: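 PR-UAS-bla HEK293T cells with beta-lactamase reporter under UAS control, in 2% charcoal-stripped FBS, treated with compounds plus 1 nM promegestone (R5020, final) for 16 hr at 37C. Read-out: FRET beta-lactamase substrate fluorescence after 2 hr at room temperature.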

A short description of assay [3]: qHTS assay to identify small molecule antagonists of the progesterone receptor (PR) signaling pathway - cell viability counter screen (AID 1346798). Note: series mostly up to about 92 µM; nearly all actives have a fitted effect of over 50% in size. In a few lines:
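PR-UAS-bla HEK293T cells, 3,000/well in 2% charcoal-stripped FBS medium, dosed with compounds plus R5020 agonist and incubated 16 h at 37C. Viability then measured in the same wells by CellTiter-Glo luminescence after 30 min at RT.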
On the technique in general: In qHTS, concentration-response curves come from the screen itself.

Assay [4] can be described thus: qHTS assay to identify small molecule agonists of the progesterone receptor (PR) signaling pathway - cell viability counter screen (AID 1346799; calls by dose curve; note: nearly all actives have a fitted effect of over 45% in size). In a few lines:
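Counter screen in the PR-UAS-bla HEK293T wells (2% charcoal-stripped FBS, 16 h compound exposure at 37 C) after the bla read. CellTiter-Glo added, 30 min at room temperature, luminescence read as cell viability.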

The nature of assay [5]: qHTS assay to identify small molecule antagonists of the TGF-beta/Smad signaling pathway - cell viability counter screen (AID 1346824). Note: nearly all actives have a fitted effect of over 50% in size. Put shortly:
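Cytotoxicity counter-screen run in the same wells as the beta-lactamase Smad reporter read: CellTiter-Glo luminescence after 30 min at room temperature. HEK 293T SBE-bla cells had 5 hr compound exposure at 37 C with TGF-beta1 (0.25 ng/mL stock).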

The nature of assay [6]: qHTS assay to identify small molecule agonists of the TGF-beta/Smad signaling pathway - cell viability counter screen (AID 1346829). Note: top concentration of the series differs between compounds; nearly all actives have a fitted effect of over 45% in size. In a few lines:
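Same-well cytotoxicity: CellTiter-Glo added after the 2 hr room-temperature beta-lactamase substrate step, luminescence measured 30 min later; cells had 5 hr of compound at 37 C.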

The nature of assay [7]: qHTS assay to identify small molecule agonists of the TGF-beta/Smad signaling pathway (AID 1346859; active = well fitted activation curve with a large enough effect in the signal ratio in the repeat runs, not every such curve was filed as active; the % refers to the signal ratio; note: series mostly up to about 77 µM). Put shortly:
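SBE-bla HEK293T cells plated overnight, then compound exposure for 5 h at 37 C. Beta-lactamase reporter read with LiveBLAzer B/G FRET substrate after 2 h at room temperature, fluorescence at 405 nm excitation, 460/530 nm emission.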

The nature of assay [8]: Human pregnane X receptor (PXR) small molecule agonists, qHTS cell viability counter screen (AID 1346977). Note: nearly all actives have a fitted effect of over 50% in size. Note: potency is the fitted concentration of half-maximal effect. Put shortly: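 PXR-Luc HepG2 cells (2,000/well, 5% charcoal-stripped FBS) preincubated 5 hr, then exposed to compounds 24 hr at 37 C. Viability read in the same wells by CellTiter-Fluor fluorescence, reagent added at 23 hr, 1 hr incubation.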
A short description of assay [9]: Caspase-3/7 induction in HepG2 cells by small molecules, qHTS assay (AID 1346978). Note: nearly all actives have a fitted effect of over 15% in size. In a few lines: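 Caspase-3/7 induction was measured by Caspase-Glo 3/7 luminescence (30 min, room temperature) after a 17 hr compound exposure of wild-type HepG2 cells seeded at 2,000 per well and pre-incubated 5 hr.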
Assay [10] in a line: Caspase-3/7 induction in CHO-K1 cells by small molecules, qHTS cell viability counter screen (AID 1346979). Note: nearly all actives have a fitted effect of over 35% in size. Note: potency is the fitted concentration of half-maximal effect. In a few lines:
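Wild-type CHO-K1 cells (1,500/well) treated with compound after 5 h plating; after 16 h at 37C, viability read as CellTiter-Fluor fluorescence following 1 h reagent incubation, in the same wells as the caspase read.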

The nature of assay [11]: Caspase-3/7 induction in CHO-K1 cells by small molecules, qHTS assay (AID 1346980). Note: nearly all actives have a fitted effect of over 15% in size. In a few lines:
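Luminescent Caspase-Glo 3/7 read (30min, room temperature) quantified apoptosis induction. Cells were wild-type CHO-K1, treated with compound for 17hr at 37 C and 5% CO2.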

The nature of assay [12]: Caspase-3/7 induction in HepG2 cells by small molecules, qHTS cell viability counter screen (AID 1346981). Note: series mostly up to about 92 µM; nearly all actives have a fitted effect of over 30% in size. In a few lines: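 HepG2, WT, 2,000 cells/well; 5 hr pre-incubation 37 C/5% CO2; compound pin-transferred from DMSO; 16 hr exposure; CellTiter-Fluor, 1 hr; fluorescence read.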
For assay [13], the target named is Nuclear receptor subfamily 1 group I member 2 (Homo sapiens) (UniProt O75469). Nature of the assay: Human pregnane X receptor (PXR) small molecule agonists, qHTS assay (AID 1346982). Note: nearly all actives have a fitted effect of over 35% in size. Note: potency is the fitted concentration of half-maximal effect. Put shortly: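 Luciferase signal from ONE-Glo (30 min, room temperature) measured activation of hPXR-driven CYP3A4 reporter expression in PXR-Luc HepG2 cells treated with compounds for 24 hr at 37 C.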
Nuclear receptor subfamily 1 group I member 2 (Homo sapiens), sequence (O75469 whole entry, looked up): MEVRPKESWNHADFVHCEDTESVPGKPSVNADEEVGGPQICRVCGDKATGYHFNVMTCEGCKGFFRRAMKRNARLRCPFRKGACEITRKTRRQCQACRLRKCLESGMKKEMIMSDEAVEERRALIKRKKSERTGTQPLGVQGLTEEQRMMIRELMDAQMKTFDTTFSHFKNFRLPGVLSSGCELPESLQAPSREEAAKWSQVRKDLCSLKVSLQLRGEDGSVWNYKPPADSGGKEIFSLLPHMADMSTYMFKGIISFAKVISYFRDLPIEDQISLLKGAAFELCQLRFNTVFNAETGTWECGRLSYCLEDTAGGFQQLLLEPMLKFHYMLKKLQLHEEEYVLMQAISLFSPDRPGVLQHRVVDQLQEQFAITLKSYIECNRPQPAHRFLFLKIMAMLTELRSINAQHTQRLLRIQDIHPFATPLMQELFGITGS

The target in assay [14] is Cytochrome P450 2D6 (Homo sapiens) (UniProt P10635). Kind of assay: Cytochrome P450 Family 2 Subfamily D Member 6 (CYP2D6) small molecule antagonists: luciferase reporter qHTS assay (AID 1671196). Note: nearly all actives have a fitted effect of over 50% in size. Note: potency is the fitted concentration of half-maximal effect. In a few lines:
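Read-out is luminescence from luciferin formed by CYP2D6 turnover of a proluciferin substrate, recorded as relative luminescence units. Reactions ran 1 h at room temperature after NADPH regeneration solution was added.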

The target in assay [15] is Cytochrome P450 2C19 (Homo sapiens) (UniProt P33261). Kind of assay: Cytochrome P450 Family 2 Subfamily C Member 19 (CYP2C19) small molecule antagonists: luciferase reporter qHTS assay (AID 1671197). Note: nearly all actives have a fitted effect of over 65% in size. Note: potency is the fitted concentration of half-maximal effect. In a few lines: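 Quantitative high-throughput screen of the Tox21 library using CYP2C19 with proluciferin substrate. Reaction: NADPH regeneration, 37C, 1 h, after 10 min compound preincubation at room temperature. Readout: luminescence.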
Cytochrome P450 2C19 (Homo sapiens), sequence (P33261 whole entry, looked up): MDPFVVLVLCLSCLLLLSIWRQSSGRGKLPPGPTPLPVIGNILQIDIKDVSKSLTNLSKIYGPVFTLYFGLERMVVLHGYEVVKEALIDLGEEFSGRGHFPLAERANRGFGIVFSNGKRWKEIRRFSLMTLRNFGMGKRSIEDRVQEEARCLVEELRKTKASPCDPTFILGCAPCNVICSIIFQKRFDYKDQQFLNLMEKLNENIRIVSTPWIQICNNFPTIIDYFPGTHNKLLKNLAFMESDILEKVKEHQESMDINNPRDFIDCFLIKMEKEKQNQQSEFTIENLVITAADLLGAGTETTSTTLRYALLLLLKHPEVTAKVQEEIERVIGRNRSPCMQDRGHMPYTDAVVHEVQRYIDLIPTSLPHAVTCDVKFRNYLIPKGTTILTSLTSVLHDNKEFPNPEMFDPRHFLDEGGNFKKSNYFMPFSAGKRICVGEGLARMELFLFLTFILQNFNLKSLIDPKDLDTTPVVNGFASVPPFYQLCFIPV

For assay [16], the target named is Thyrotropin-releasing hormone receptor (Homo sapiens) (UniProt P34981). Kind of assay: qHTS assay to identify small molecule antagonists of the thyrotropin-releasing hormone receptor (TRHR) signaling pathway (AID 1346877; active = well fitted inhibition curve with a large enough effect in the repeat runs, not every such curve was filed as active; note: series mostly up to about 51 µM). Put shortly:
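Intracellular calcium fluorescence, read kinetically every second over 3 min, reports TRH-evoked signalling in HEK293 cells carrying TRHR. Test compounds were added 5 min ahead of a 1 nM TRH challenge.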

The target is the same in assay [17]. Kind of assay: qHTS assay to identify small molecule agonists of the thyrotropin-releasing hormone receptor (TRHR) signaling pathway (AID 1346891; calls by dose curve; note: series mostly up to about 58 µM). In a few lines:
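HEK293 cells expressing TRHR plated 18 h at 37 C/5% CO2, calcium dye-loaded 2 h at 37 C, then compound added (agonist mode); kinetic calcium fluorescence read 3 min at 1 s intervals; 15 concentrations in triplicate.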

In assay [18] the target is Nuclear receptor subfamily 1 group I member 2 (Rattus norvegicus) (UniProt Q9R1A7). Kind of assay: Rat pregnane X receptor (rPXR) activation by small molecules, qHTS assay (AID 1346983). Note: nearly all actives have a fitted effect of over 20% in size. Particulars: rPXR luciferase reporter cells, One-Glo luminescence, 24 h; max activation: stronger effect = higher value. In a few lines: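 Luminescent readout (One-Glo luciferase, 30 min room temperature) followed 24 hr compound treatment at 37 C of rPXR cells plated 2,000 per well and preincubated 5hr; qHTS format with compounds delivered in DMSO.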
Nuclear receptor subfamily 1 group I member 2 (Rattus norvegicus), sequence (Q9R1A7 whole entry, looked up): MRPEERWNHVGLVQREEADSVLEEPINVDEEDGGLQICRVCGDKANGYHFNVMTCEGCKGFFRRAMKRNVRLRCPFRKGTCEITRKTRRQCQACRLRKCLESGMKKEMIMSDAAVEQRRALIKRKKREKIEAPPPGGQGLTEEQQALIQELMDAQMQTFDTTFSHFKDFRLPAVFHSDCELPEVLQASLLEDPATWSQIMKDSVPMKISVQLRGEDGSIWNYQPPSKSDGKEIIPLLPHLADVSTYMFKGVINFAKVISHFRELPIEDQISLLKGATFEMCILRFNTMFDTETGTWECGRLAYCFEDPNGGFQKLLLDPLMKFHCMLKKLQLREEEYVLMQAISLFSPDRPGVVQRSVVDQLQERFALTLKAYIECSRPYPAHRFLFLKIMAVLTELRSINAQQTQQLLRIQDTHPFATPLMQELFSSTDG

For assay [19], the target named is Nuclear receptor subfamily 1 group I member 2 (Homo sapiens) (UniProt O75469). Kind of assay: CYP3A4 induction through human pregnane X receptor (PXR) by small molecules, qHTS assay (AID 1346984). Note: nearly all actives have a fitted effect of over 40% in size. In a few lines: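 Luminescence readout: luciferase signal after One-Glo (30 min, room temperature), following 3 h at 37C with 3uM final Luciferin-IPA P450 substrate. Cells were DPX-2 (HepG2, PXR/CYP3A4-luc co-transfected) dosed for 24 h.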

For assay [20] the target is unchanged. Nature of the assay: Human pregnane X receptor (PXR) activation by small molecules, qHTS assay (AID 1346985). Note: nearly all actives have a fitted effect of over 40% in size. Put shortly:
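DPX-2 cells (HepG2 co-transfected with a PXR response element and a CYP3A4-promoter luciferase construct) were seeded at 2,000 per well, rested 5 hr at 37C, then exposed to DMSO-dissolved compounds for 24 hr. Activation was read as luciferase luminescence.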
% is set by controls: 0 for no effect and ±100 for the full control effect.

Cytochrome P450 2D6 (Homo sapiens), sequence (P10635 whole entry, looked up): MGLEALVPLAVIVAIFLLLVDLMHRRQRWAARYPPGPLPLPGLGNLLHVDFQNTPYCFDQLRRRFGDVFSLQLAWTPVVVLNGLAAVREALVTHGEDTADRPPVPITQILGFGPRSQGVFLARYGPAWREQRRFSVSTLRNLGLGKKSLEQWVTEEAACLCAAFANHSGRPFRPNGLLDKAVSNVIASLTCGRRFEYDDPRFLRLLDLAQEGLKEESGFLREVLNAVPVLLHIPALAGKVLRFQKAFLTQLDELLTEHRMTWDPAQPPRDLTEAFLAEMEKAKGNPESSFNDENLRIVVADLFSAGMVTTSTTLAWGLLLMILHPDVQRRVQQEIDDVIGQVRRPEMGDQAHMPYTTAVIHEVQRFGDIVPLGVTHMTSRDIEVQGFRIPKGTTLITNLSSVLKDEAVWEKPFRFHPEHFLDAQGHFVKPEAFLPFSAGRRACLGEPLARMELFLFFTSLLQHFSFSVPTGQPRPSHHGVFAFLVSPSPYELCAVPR
Progesterone receptor (Homo sapiens), sequence (P06401 whole entry, looked up): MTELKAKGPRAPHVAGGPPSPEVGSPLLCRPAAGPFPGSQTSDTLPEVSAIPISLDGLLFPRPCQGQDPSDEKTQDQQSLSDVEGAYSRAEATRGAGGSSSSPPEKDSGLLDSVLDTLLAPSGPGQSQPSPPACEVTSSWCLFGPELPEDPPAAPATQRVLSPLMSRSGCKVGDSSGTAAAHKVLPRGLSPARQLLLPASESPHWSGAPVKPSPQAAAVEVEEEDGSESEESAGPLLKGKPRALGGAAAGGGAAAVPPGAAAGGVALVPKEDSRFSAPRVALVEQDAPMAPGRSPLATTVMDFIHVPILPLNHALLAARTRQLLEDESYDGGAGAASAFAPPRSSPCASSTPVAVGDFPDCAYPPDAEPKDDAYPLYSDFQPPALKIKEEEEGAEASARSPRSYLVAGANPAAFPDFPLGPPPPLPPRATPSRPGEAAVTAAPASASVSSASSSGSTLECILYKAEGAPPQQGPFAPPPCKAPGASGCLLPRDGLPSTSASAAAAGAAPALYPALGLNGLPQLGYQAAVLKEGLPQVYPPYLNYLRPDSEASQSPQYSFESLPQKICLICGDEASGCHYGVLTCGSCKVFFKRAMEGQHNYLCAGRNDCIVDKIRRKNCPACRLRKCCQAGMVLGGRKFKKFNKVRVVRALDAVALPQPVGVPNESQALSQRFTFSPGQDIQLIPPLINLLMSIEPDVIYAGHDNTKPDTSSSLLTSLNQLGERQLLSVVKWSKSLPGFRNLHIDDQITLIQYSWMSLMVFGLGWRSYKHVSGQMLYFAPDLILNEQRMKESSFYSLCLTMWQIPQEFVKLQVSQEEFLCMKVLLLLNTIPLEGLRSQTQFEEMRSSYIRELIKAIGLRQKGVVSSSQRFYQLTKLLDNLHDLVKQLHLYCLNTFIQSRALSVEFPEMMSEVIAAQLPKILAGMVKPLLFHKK
Thyrotropin-releasing hormone receptor (Homo sapiens), sequence (P34981 whole entry, looked up): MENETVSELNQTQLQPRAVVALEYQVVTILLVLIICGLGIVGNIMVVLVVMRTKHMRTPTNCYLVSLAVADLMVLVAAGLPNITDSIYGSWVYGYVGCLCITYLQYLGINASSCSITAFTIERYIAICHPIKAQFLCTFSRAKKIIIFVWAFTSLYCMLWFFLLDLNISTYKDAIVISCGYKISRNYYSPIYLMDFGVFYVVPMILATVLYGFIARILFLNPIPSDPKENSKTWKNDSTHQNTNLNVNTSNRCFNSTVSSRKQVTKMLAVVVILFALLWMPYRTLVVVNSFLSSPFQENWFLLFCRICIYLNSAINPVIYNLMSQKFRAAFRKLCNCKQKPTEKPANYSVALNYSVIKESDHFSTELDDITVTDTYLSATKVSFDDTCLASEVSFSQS

For `O=C(O)c1ccccc1`, the Potency result in assay [1] was “inactive and 596 nM (active)”; in assay [14] it was 37.4 µM (active) and inactive; in assay [15], 33.3 µM (active) and 3.47 µM (active) and inactive. In addition, the Potency result in [2], in [3], in assay [4], in assay [5], in [6] and in [8] was “inactive” each time. For the same molecule, the Potency entry in assay [9], in [10], in assay [11], in assay [12] and in assay [13] was “inactive” in each case. In addition, in assay [7], the molecule was called inactive.

As for `CC(=O)Nc1c(I)c(NC(C)=O)c(I)c(C(=O)O)c1I`, the Potency result in assay [1], in assay [2], in assay [3], in [4], in assay [5] and in assay [6] was “inactive” in each case. Also, the Potency result in [8], in assay [9], in assay [10], in assay [11], in assay [12] and in [14] was “inactive” throughout. In addition, the molecule was called inactive in [7]. The Potency in assay [13] was 24.3 µM (active) and inactive; in assay [15] it was “inactive and 79.6 µM (active)”.

As for `CNNCc1ccc(C(=O)NC(C)C)cc1`, the Potency result in assay [1], in assay [2], in assay [3], in assay [4], in assay [5] and in assay [16] was “inactive” each time. Further, the Potency entry in assay [17], in assay [8], in [9], in assay [10], in [11] and in assay [12] was “inactive” each time. Further, the outcome in assay [7] was inactive. For the same molecule, the max activation in [18] was -1.77% (inactive).

On to `CCOc1ccc(NC(C)=O)cc1`, for which the Potency result in assay [1], in [2], in assay [3], in assay [4], in [5] and in [16] was “inactive” in each case. Besides, the Potency result in assay [17], in assay [8], in [9], in [10], in assay [11] and in [12] was “inactive” in each case. Also, the Potency entry in assay [13] and in [14] was “inactive” throughout. Further, in assay [7], the molecule was classed as inactive.

Take `CC(C)C(=O)Nc1ccc([N+](=O)[O-])c(C(F)(F)F)c1`: the Potency result in assay [1], in [3], in assay [4], in assay [5], in assay [16] and in [17] was “inactive” in each case. Also, the Potency result in [12] was “inactive”. Further, the Potency in [2] was 25 µM (active); in [8] it was 50.1 µM (active) and inactive; in assay [10] it was 44.5 µM (active) and 54.5 µM (active) and 26.6 µM (active); in assay [13] it was 35.4 µM (active) and 34.4 µM (active) and 29.8 µM (active); in assay [14], 36.6 µM (active) and 63.3 µM (active); in assay [15] it was 18.3 µM (active) and 22.4 µM (active) and 7.76 µM (active). Besides, in [7], the outcome was inactive.

With `CC12CCC(CC1)C(C)(C)O2`, the Potency result in assay [1], in [2], in assay [3], in assay [4], in assay [5] and in [16] was “inactive” each time. Further, the Potency result in [17], in assay [8], in assay [10], in [12], in [13] and in assay [19] was “inactive” in each case. The Potency entry in [14] and in [15] was “inactive” throughout. Further, the molecule was classed as inactive in assay [7] and in assay [20]. Moreover, in [18], the max activation is -0.857% (inactive).

With `CCCCNC(=O)NS(=O)(=O)c1ccc(C)cc1`, the Potency result in assay [1], in [2], in [3], in [4], in assay [5] and in assay [16] was “inactive” each time. Further, the Potency result in [17], in [8], in assay [9], in assay [10], in assay [11] and in [12] was “inactive” in each case. In addition, the molecule was classed as inactive in assay [7].

Values taken from PubChem BioAssay (Tox21).
